Laboratory results taken from PubChem BioAssay AID624053 (National Center for Advancing Translational Sciences (NCATS), 2012).
Activity calls are given as the source filed them.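 How the source made its calls: active means neuropeptide S receptor blocker with IC50 at or below 10 µM; inconclusive means IC50 above 10 µM but below 20 µM; inactive means IC50 of 20 µM or more.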

molecular target: Neuropeptide S receptor (Homo sapiens) (UniProt Q6W5P4); experiment: qHTS for Antagonists of the Neuropeptide S Receptor: SAR in ERK; details: CHO-NPSR cells, NPS-induced pERK1/2 HTRF
From the text: Neuropeptide S receptor (NPSR), previously known as GPR154, is a recently de-orphanized G protein coupled receptor. Its endogenous ligand is the 20 amino acids peptide Neuropeptide S (NPS). […] NPS and its receptor are found in various tissues. Specifically they are highly expressed in brain areas that have been implicated in modulation of arousal, stress and anxiety. Central administration of NPS in mice produces an unusual profile of activity by inducing wakefulness and arousal, while at the same time suppressing anxiety. Therefore, NPSR may represent a novel drug target for the treatment of sleep and anxiety disorders. To identify NPSR antagonists, we developed a cell-based assay with transfected NPS receptor. NPS can stimulate the production of cAMP as well as release intracellular calcium in Chinese hamster ovary cells stably expressing NPS receptor. This change in intracellular calcium can be detected using a calcium indicator dye on a calcium imaging plate reader system (FDSS). […] Reinscheid et al. have demonstarted that the binding of NPS to NPSR activates the phosphorylation of the MAPK extracellular regulated kinase (ERK). Thus NPSR antagonists of ERK activation should reduce ERK phosphorlyation is a dose dependent manner NIH Chemical Genomics Center [NCGC] NIH Molecular Libraries Probe Production centers Network [MLPCN] MLPCN Grant: DA026210 Assay Submitter (PI): Heilig, Markus Alexander
Intracellular pERK1/2 levels were measured using a time-resolved fluorescence resonance energy transfer (TR-FRET) assay by a HTRF Cellul'erk kit (Cisbio, MA). The CHO cells overexpressing NPSR were seeded at 200 microL/well with 25,000 cells in white, tissue culture treated clear bottom 96-well plates (Greiner Bio-One, NC). Following overnight incubation at 37 masculineC with 5% CO2, the growth medium was replaced with 100 microL /well Opti-MEM medium (ATCC, VA) and incubated at 37 degrees C with 5% CO2 for an additional 4 hours. The compounds prepared in 100% DMSO were added to assay plates at 1 microL/well. The assay plates were incubated for 10 min at 37 degrees C with 5% CO2 and NPS solution (2 nM NPS peptide prepared in the Opti-MEM medium with 0.2 % BSA and 0.005 % Tweeen-20) was then added at 100 microL/well. After a 20 min incubation at 37 degrees C with 5% CO2, the media was aspirated and the place plates were placed on ice for 5 min followed by the addition of 50 microL/well of 1 cell lyses solution. The plates were then incubated at room temperature while gently rocking (for mixing) for 15 min. […] After overnight incubation at room temperature in the dark, the plates were measured using the EnVision plate reader similarly as that of cAMP assay.

Chain of Neuropeptide S receptor (Homo sapiens) (Q6W5P4 whole entry, looked up): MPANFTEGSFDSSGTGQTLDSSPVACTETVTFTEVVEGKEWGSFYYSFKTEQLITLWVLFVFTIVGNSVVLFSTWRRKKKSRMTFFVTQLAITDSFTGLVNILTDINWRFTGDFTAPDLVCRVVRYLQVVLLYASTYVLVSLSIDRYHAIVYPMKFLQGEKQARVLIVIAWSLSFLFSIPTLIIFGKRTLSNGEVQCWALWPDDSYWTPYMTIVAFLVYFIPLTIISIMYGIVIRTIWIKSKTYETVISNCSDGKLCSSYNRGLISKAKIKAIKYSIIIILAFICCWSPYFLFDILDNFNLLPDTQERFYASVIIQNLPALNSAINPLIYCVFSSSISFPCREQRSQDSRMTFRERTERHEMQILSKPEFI

IC50, active:
O=C1OC(c2ccccc2)(c2ccccc2)N2CCN(C(=O)NCc3ccc(F)cc3)CC12 (centres undefined) 15.8 nM, COc1ccc(C2c3c(ncn(CCN4CCOCC4)c3=N)Oc3ccc4ccccc4c32)cc1OC (centres undefined) 59.7 nM, Cc1c(P(=S)(c2ccccc2)c2ccccc2)[n+]2ccccc2n1C/C=C/c1ccccc1 9.3 nM, CCC(C)(CCN1CCOCC1)N(Cc1cc2ccccc2n(C)c1=O)C(=O)C1CCCCC1 (centres undefined) 9 nM
